Measurements published in PubChem BioAssay (NCI).
The panel holds about 83,000 compounds, 20% with a hit somewhere; the sample as a whole holds those more often.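 Negative percent growth values reflect cell death: -40 means 40% of the cells present at the start died, and -100 means all died.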 Calls of active or inactive are those of the source. Rule for the calls: active = growth percent below 10; inactive = the rest.

Columns and labels:
Experiment in all cases: NCI-60 one-dose screen, 48 h (100 = growth as untreated, 0 = no growth, -100 = all killed)
Settings in all cases: 10 µM
[1] = tested on: NCI-H23 lung
[2] = tested on: NCI-H226 lung
[3] = tested on: NCI-H322M lung
[4] = tested on: HOP-62 NSCLC
[5] = tested on: NCI-H460 lung
[6] = tested on: NCI-H522 lung
[7] = tested on: A549/ATCC NSCLC
[8] = tested on: 786-0 renal
[9] = tested on: COLO 205 colon
[10] = tested on: DU-145 prostate
[11] = tested on: MALME-3M melanoma
[12] = tested on: MDA-MB-231 breast
[13] = tested on: RXF 393 renal
[14] = tested on: SF-268 CNS
[15] = tested on: SF-295 CNS
[16] = tested on: SF-539 CNS
[17] = tested on: UACC-257 melanoma
[18] = tested on: M14 melanoma
[19] = tested on: HCT-15 colon
[20] = tested on: K-562 leukemia

Measured: growth

COc1ccc(C2CC(c3ccc(N(C)C)cc3)=NN2c2ccc(S(N)(=O)=O)cc2)cc1 (stereo not drawn)
inactive: [1] 53.6% | [2] 52.4% | [3] 83.1% | [4] 78.2% | [5] 29.2% | [6] 40.9% | [7] 26.1% | [8] 64.3% | [9] 55.4% | [10] 78.4% | [11] 83% | [12] 67.7% | [13] 63.2% | [14] 59.6% | [15] 35.2% | [16] 114% | [17] 73.7% | [18] 69.2% | [19] 43%

CCCCCCCCCCCCCCCCCC(=O)OCCCCCCC
inactive: [1] 94.8% | [2] 89.6% | [3] 109% | [4] 121% | [5] 109% | [6] 107% | [7] 95.2% | [8] 114% | [9] 110% | [10] 104% | [11] 115% | [12] 98.7% | [13] 96.4% | [14] 94.9% | [15] 99.9% | [16] 112% | [17] 109% | [18] 108% | [19] 95.5%

CN(C)CCS(=O)(=O)CCN(C)C
inactive: [1] 107% | [2] 105% | [3] 113% | [4] 108% | [5] 97% | [6] 117% | [7] 106% | [8] 98.7% | [9] 105% | [10] 103% | [11] 117% | [12] 88.5% | [13] 99.2% | [14] 107% | [15] 110% | [16] 100% | [17] 110% | [18] 96.7% | [19] 103%

O=C(Nc1ccc(Cl)c(Cl)c1)Nc1c(Oc2ccc(Cl)c(Cl)c2)ccc(Cl)c1S(=O)(=O)O
active: [5] 9.02% | [6] -1.66% | [9] -13.9% | [20] 9.98% | [13] -14.3% | [15] -27.2% | [16] 4%
inactive: [1] 39.5% | [2] 66% | [3] 50.8% | [4] 49.4% | [7] 37% | [8] 35% | [10] 21.1% | [12] 39.5% | [14] 52.1% | [17] 61.9% | [18] 19.3% | [19] 39.6%

CCc1ccc2c(c1)N(CCO)C1=C(C(=O)OC1)C2c1ccccc1 (stereo not drawn)
inactive: [1] 101% | [2] 102% | [3] 115% | [4] 81.6% | [5] 109% | [7] 104% | [8] 97.1% | [9] 109% | [10] 115% | [20] 49.1% | [12] 103% | [13] 94.3% | [14] 106% | [15] 86% | [16] 103% | [18] 78.9% | [19] 71.6%
active: [6] 4.79%

COc1ccc(-c2ccc3cc(C(=O)Nc4ccc(O)c(C(=O)/C=C/c5cc(OC)c(OC)c(OC)c5)c4)ccc3c2)cc1
inactive: [1] 94.3% | [2] 82.5% | [3] 100% | [4] 114% | [5] 95.9% | [6] 87.7% | [7] 92.6% | [8] 102% | [9] 109% | [10] 102% | [20] 59% | [12] 85.6% | [13] 93% | [14] 105% | [15] 101% | [16] 103% | [17] 97.9% | [18] 89.1% | [19] 80.4%

CC(=O)c1cc(Cl)ccc1O
inactive: [1] 106% | [2] 98.1% | [3] 101% | [4] 107% | [5] 101% | [6] 118% | [7] 101% | [8] 104% | [9] 112% | [10] 105% | [20] 103% | [12] 100% | [13] 106% | [14] 104% | [15] 94.1% | [16] 89.1% | [17] 110% | [18] 106% | [19] 98.9%

COc1ccc2c(c1)N(CCO)C1=C(C(=O)OC1)C2c1ccc(OC)c(OC)c1 (stereo not drawn)
inactive: [1] 46.1% | [2] 46.7% | [3] 61.3% | [4] 39% | [5] 16.9% | [7] 50.4% | [8] 42.2% | [9] 29.7% | [10] 55.6% | [20] 19.8% | [12] 68% | [13] 28.2% | [14] 54.3% | [16] 13% | [17] 53.7% | [18] 36.1% | [19] 39.6%
active: [6] -12.4% | [15] 7.46%

CC1CC(=O)OC(C)C1 (stereo not drawn)
inactive: [1] 102% | [2] 93.1% | [3] 103% | [4] 92.2% | [5] 104% | [6] 103% | [7] 95.8% | [8] 101% | [9] 112% | [10] 111% | [11] 98.7% | [12] 113% | [13] 104% | [14] 111% | [15] 94.6% | [16] 98.5% | [17] 111% | [18] 100% | [19] 104%

CCc1ccc2c(c1)N(CCO)C1=C(C(=O)OC1)C2c1cc(OC)c(OC)c(OC)c1 (stereo not drawn)
active: [2] 3.03% | [5] 2.43% | [6] -40.4% | [9] -69.3% | [10] -28.3% | [12] -28% | [15] -28.4% | [16] -9.69% | [19] 6.93%
inactive: [1] 19.5% | [3] 13.7% | [4] 28.8% | [7] 16.3% | [8] 20.2% | [20] 10.5% | [13] 53.4% | [14] 21.7% | [17] 50.5% | [18] 10.2%

FC(F)(F)c1ccc2nc(-c3nc(-c4ccccc4)n4ccccc34)[nH]c2c1
inactive: [1] 78.9% | [2] 99.4% | [3] 55% | [4] 110% | [5] 59.4% | [6] 68.3% | [7] 49.5% | [8] 40.2% | [9] 58.9% | [10] 68.7% | [20] 82.7% | [12] 22.1% | [13] 94.4% | [14] 49.1% | [15] 104% | [16] 35.1% | [17] 81.7% | [18] 96% | [19] 60.4%

Nc1ccn(C2CC(O)C(CO)O2)c(=O)n1 (stereo not drawn)
inactive: [1] 105% | [2] 99.1% | [3] 223% | [4] 98.8% | [5] 102% | [6] 109% | [7] 108% | [8] 100% | [9] 108% | [10] 120% | [20] 99.5% | [12] 115% | [14] 110% | [15] 116% | [16] 98.3% | [17] 113% | [18] 106% | [19] 102%

COc1ccc2c(c1)N(CCO)C1=C(C(=O)OC1)C2c1ccccc1 (stereo not drawn)
active: [5] 9.29% | [6] -24.9% | [9] 8.42% | [13] 2.16% | [15] -11.6% | [16] 2.74% | [18] 7.89%
inactive: [1] 35.1% | [2] 36.3% | [3] 41.7% | [4] 24% | [7] 46.6% | [8] 37.9% | [10] 16.4% | [20] 16.3% | [12] 63.4% | [14] 51.2% | [17] 55% | [19] 22.4%

N=C1c2nc3n(c2C(=O)c2nc4n(c21)CCCC4)CCCC3
active: [1] -70.4% | [5] 4.62% | [7] -30.6% | [9] -88.6% | [10] -93.9% | [15] -85.7% | [16] -21.7% | [17] -6.6% | [18] -95.6% | [19] 6.18%
inactive: [2] 57.1% | [3] 27.7% | [4] 52.3% | [6] 10.5% | [8] 89% | [20] 81.4% | [12] 82.6% | [13] 94.8% | [14] 71.3%

COc1cc(-c2cc(C(=O)N3CCN(C(=O)c4ccccc4NCc4cccs4)CC3)nc3cc(-c4ccccc4)nn23)cc(OC)c1OC
inactive: [1] 85.6% | [2] 78.7% | [3] 72.1% | [4] 87.5% | [5] 38.4% | [6] 18.6% | [7] 50.7% | [8] 85.2% | [9] 56.1% | [10] 81.7% | [20] 31.4% | [12] 90.1% | [13] 62.3% | [14] 90.8% | [15] 105% | [16] 98.5% | [17] 76.4% | [18] 70.9% | [19] 55.4%
